An excerpt weighted towards active compounds, which were near 11% of everything screened.
Gal4-VP16 FLuc – Gal4-VP16 reporter inhibition counter-screen | actives 3.5% (n = 310,000) | Potency, µM (top dose mostly 53.6 µM), inactives show top-dose activity, negative = inhibition, hits mostly inhibitors | Drosophila S2 Gal4-VP16 UAS-luciferase, luminescence, 20 h;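 further: Gal4-VP16 expression switched on by copper sulfate through the metallothionein promoter; potency means the concentration at half of the fitted maximal effect; on the % scale 0 is the no-effect control and ±100 the full control effect; nearly all actives have a fitted effect of over 50% in size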
MCF10A rerep – DNA re-replication induction in MCF 10a cells. MCF 10A DNA re-replication, Hoechst nuclear intensity, 48 h. Potency, µM (top dose mostly 46.1 µM), for the others: top-dose activity, positive = re-replication, usual class: activators. actives 2.9% (n = 350,000). AID 624296; further: potency means the concentration at half of the fitted maximal effect; % of control where 0% means no effect; nearly all actives have a fitted effect of over 50% in size
IL-1B inflam inh – inhibitors of inflammasome signaling (IL-1 beta secretion). THP-1 LPS/ATP IL-1B secretion, AlphaLISA, 16 h; active compounds read low. activity change, % at 57.5 µM. actives 4.7% (n = 360,000). AID 743279; in the data active means activity change below about -50%; inconclusive means mostly about -30% to -49%; further: on the % scale 0 is the no-effect control and ±100 the full control effect
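Secreted IL-1B measured by AlphaLISA bead assay after 16 h compound exposure of THP-1 cells; compounds (final up to 57.5 uM) added 1 h before LPS (250 ng/mL) and ATP (1.25 mM) stimulation; lower signal means less secretion.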
RORgamma inh – ROR gamma (mouse) transcription inhibition; actives 5.4% (n = 310,000); Drosophila S2 Gal4-RORgamma UAS-luciferase reporter, 20 h; Potency, µM (titrated, usually from 53.6 µM), without a hit: top-dose activity change, negative = inhibition, most hits filed as inhibitors; P51450; further: potency means the concentration at half of the fitted maximal effect; on the % scale 0 is the no-effect control and ±100 the full control effect; nearly all actives have a fitted effect of over 60% in size
Target sequence (P51450 whole entry, looked up, the tested form may be a part): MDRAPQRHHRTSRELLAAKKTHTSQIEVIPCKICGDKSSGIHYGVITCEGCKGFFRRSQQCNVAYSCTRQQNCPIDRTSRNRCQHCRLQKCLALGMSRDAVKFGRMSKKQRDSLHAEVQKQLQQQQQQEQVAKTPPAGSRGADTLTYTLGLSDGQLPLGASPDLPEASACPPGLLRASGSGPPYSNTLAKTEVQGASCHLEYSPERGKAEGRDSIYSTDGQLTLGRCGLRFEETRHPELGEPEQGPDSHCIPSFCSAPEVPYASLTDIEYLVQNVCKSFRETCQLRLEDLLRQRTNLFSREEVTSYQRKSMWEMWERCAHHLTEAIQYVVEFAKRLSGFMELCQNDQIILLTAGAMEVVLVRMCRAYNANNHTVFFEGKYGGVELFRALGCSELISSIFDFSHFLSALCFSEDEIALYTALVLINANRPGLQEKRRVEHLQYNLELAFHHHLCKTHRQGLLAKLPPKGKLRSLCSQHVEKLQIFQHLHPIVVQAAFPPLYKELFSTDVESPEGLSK
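Read-out: Photinus luciferase luminescence; inhibitors lower reporter signal. Insect Schneider cells with Gal4-ROR gamma fusion under metallothionein promoter, UAS reporter; 700 uM final copper sulfate induction, 20 hr, ambient temperature.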
SW480 rereplic – inducers of DNA re-replication in SW480 colon cancer cells | Potency, µM (top dose mostly 46.1 µM), inactives show at the highest dose re-replication activation, usual class: activators | actives 1.8% (n = 340,000) | AID 624297 | SW480 DNA re-replication, Hoechst DNA content imaging, 48 h; further: potency means the concentration at half of the fitted maximal effect; % of control where 0% means no effect; nearly all actives have a fitted effect of over 55% in size
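DNA re-replication was detected as more nuclei of elevated Hoechst intensity after 48 hr exposure to compound (23 nL pinned per well of 250 cells).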
* hit, by the source's call; ? = inconclusive; / = not tested or not shown; [ ] = another dose, or the depositor's remark. Unless noted, the call rests on the fitted dose curve; in most records, active means well fitted curve in the direction sought with a large enough effect; inconclusive means small, poorly fitted or top-dose-only effect, or another doubt; inactive means no such curve, though single readings can be large; an effect the other way counts as inactive or inconclusive.

SMILES | Gal4-VP16 FLuc | MCF10A rerep | IL-1B inflam inh | RORgamma inh | SW480 rereplic
O=C(Nc1nnc(-c2ccccc2Cl)o1)c1cc2cc([N+](=O)[O-])ccc2s1 | -4% | 11% | / | -20% | 1%
CCCCCNC(=O)C(c1cccc2ccccc12)n1c(=O)c(-c2cc3ccccc3[nH]2)nc2ccccc21 (configuration not stated) | / | / | 58 | / | /
O=S(=O)(Nc1ccc(O)c(Sc2nc3ccccc3s2)c1)c1ccc(Cl)cc1 | 2% | 21µM* | ? | 3% | -136%
CN(CC(=O)OCC(=O)NC1CCCC1)S(=O)(=O)c1ccc(Cl)cc1 | / | -1% | -11 | / | ?
Cc1ccc(-c2cc(C(=O)N/N=C/c3c[nH]c4ccccc34)[nH]n2)cc1 | ? | ? | 0 | 19% | 3.3µM*
Nc1[nH]c(C(=O)c2ccccc2)c(-c2ccc(Cl)c(F)c2)c1C(=O)NCCc1c[nH]c2ccccc12 | / | / | -9 | / | /
OC(CN1CCN(c2ccccn2)CC1)Cn1c2ccc(Cl)cc2c2cc(Cl)ccc21 (configuration not stated) | ? | 21µM* | -20 | -32% | ?
Cc1ccc(N2C(=O)C3C4C=CC(CNC(=S)N5CCN(c6ccccn6)CC5)(O4)C3C2=O)cc1 (configuration not stated) | -27% | ? | -9 | ? | 14%
CCN1C(=O)[C@H]2[C@H]3[C@H](O)[C@H](O)C/C(=N/O[C@@H](C)CN4CCCCc5nc(C)c(C)cc54)[C@@H]3CC[C@@H]2C1=O | -5%[10 µM] | / | / | -11%[10 µM] | /
N#Cc1ccc(NC(=O)Nc2ccc(Oc3ccc(NC(=O)Nc4ccc(C#N)cc4)cc3)cc2)cc1 | 13µM* | ? | -80* | ? | 7%
c1ccc(Nc2nc3ccccc3o2)cc1 | ? | 4% | 18 | ? | -4%
CN(CC(=O)Nc1ccccc1Cl)C(=O)COC(=O)Cc1c(F)cccc1Cl | ? | 5% | -23 | 10µM* | 0%
Cc1cnc(CNc2ccnc(-c3ccccc3Cl)n2)cn1 | -11% | / | / | 8% | /
COc1ccc(-c2[nH]ncc2N=Nc2cc(C)cc(C)c2)cc1 | ? | ? | -92* | -2% | ?
COc1ccccc1C(=O)NNC(=O)C(=O)Nc1ccc(C)c(Cl)c1 | -18% | -7% | -9 | ? | -5%
CCOc1cc(/C=C2/C(=O)ON=C2C)ccc1OCc1ccccc1F | ? | ? | -100* | ? | 23µM*
Clc1ncnc2scc(-c3ccccc3)c12 | -6% | 0% | -70* | ? | 1%
O=C1c2ccccc2C(=O)C1c1ccc2ccccc2n1 | 4µM* | ? | -3 | ? | 0%
O=c1c2sccc2nc(SCc2cc(=O)n3cc(Br)ccc3n2)n1Cc1ccccn1 | 17% | 17% | -53* | -25% | -3%
Cc1ccc2cc(CCNS(=O)(=O)c3ccc(Cl)cc3)c(=O)[nH]c2c1C | -15% | 0% | -79* | 44% | 2%
COc1ccc(C(=O)Nn2c(SCC(=O)NCC3CCCO3)nc3ccccc3c2=O)cc1 (configuration not stated) | ? | 13% | -21 | 7.1µM* | -4%
CC(C)NC(=O)Nc1ccc2c(c1)C(=O)N([C@@H](C)CO)C[C@@H](C)[C@H](CN(C)Cc1ccccc1)OCCCC[C@H](C)O2 | / | / | -12 | / | /
COc1ccc(C)cc1NC(=O)C(c1ccccc1)N1CCN(CC(=O)NC2CC2)CC1 (configuration not stated) | / | 2% | 2 | / | 10%
CNC(=O)c1nnsc1S(=O)c1ccc(Cl)cc1 (configuration not stated) | 5µM* | 2.3µM* | -105* | 1.3µM* | ?
CCOC(=O)c1cccc(Nc2nc(-c3cccnc3)nc3ccccc23)c1 | ? | 23µM* | -108* | ? | ?
SMILES | Gal4-VP16 FLuc | MCF10A rerep | IL-1B inflam inh | RORgamma inh | SW480 rereplic
Cc1ccc(S(=O)(=O)NCC(=O)N/N=C/c2ccc(Cl)cc2Cl)cc1 | ? | 22% | ? | ? | 3%
O=C1CC2(CCN(C(=O)c3cccc(F)c3)CC2)Oc2ccccc21 | / | 17% | -10 | / | -552%
Cc1c(Cl)cccc1NC(=O)CSc1nc2ncc(Cl)cc2[nH]1 | ? | 16% | -5 | ? | -8%
COc1ccc(-c2cc(-c3cc(F)ccc3O)[nH]n2)cc1OC | ? | ? | -18 | -89% | 3%
Cc1ccc(S(=O)(=O)c2nc(S(=O)(=O)c3ccc(C)cc3)c(N3CCN(CCO)CC3)s2)cc1 | -1% | ? | -68* | -1% | 131%
CCOC(=O)c1c(C)[nH]c(C(=O)N(C)CC(=O)Nc2ccc(OC)cc2)c1C | / | 2% | 1 | / | -14%
O=C(CCl)N1CCN(S(=O)(=O)c2ccc3c(c2)OCCCO3)CC1 | / | 4.1µM* | -96* | / | ?
COc1cc(C(=S)N2CCOCC2)ccc1OC(=O)/C=C/c1ccco1 | 18µM* | -4% | 5 | ? | 17%
Cc1ccc(NC(=O)CSc2ccccc2)cc1S(=O)(=O)N1CCCCC1 | / | 6% | -26 | / | -5%
CN(C)c1ncc2nc(-c3cc(F)cc(F)c3)c(=O)n(C3CC3)c2n1 | -21% | / | / | 0% | /
CCCOc1c(OC)cccc1C1CC(=O)Nc2cc3c(cc21)OCCO3 (configuration not stated) | -15% | 5.8µM* | 28 | 27% | ?
CCc1ccc(CNC(=O)c2cc3c(C)nc4ccccc4c3o2)cc1 | 18µM* | ? | -16 | 27% | 8%
COc1ccc(Cl)cc1NC(=O)COC(=O)CCNS(=O)(=O)c1cccs1 | / | -3% | -2 | / | -5%
O=C(OCn1ncc(Br)c(Br)c1=O)c1c(F)cccc1F | 4.5µM* | / | / | 3.5µM* | /
O=C1c2ccc(-c3ccc(F)cc3OCc3ccccc3)cc2S(=O)(=O)c2cccc(C(=O)N3CCCC3)c21 | / | ? | 14 | / | 0%
Cc1ccccc1-c1cccc(CN2CCN(C)C(CCO)C2)c1 (configuration not stated) | -12% | 12% | -54* | 37%[1.91 µM] | 1%
COc1cc(Cl)ccc1OCc1cc(C(=O)NCc2cc(C(C)C)no2)no1 | -8% | ? | 0 | ? | -1%
CCOCCCNC(=O)CN1CCN(S(=O)(=O)c2ccc3c(c2)CCC3)CC1 | / | 5% | 15 | / | 3%
COc1ccc(CN(C(=O)c2snc(C(N)=O)c2N)C(C(=O)NC2CCCC2)c2ccco2)cc1 (configuration not stated) | 19% | 3% | ? | 20% | -4%
Cc1ccc(NC(=S)NNC(=S)NCc2ccccc2)cc1 | -10% | 26% | 38 | -24% | -5%
N#C/C(=C\c1ccccc1[N+](=O)[O-])C(=O)NCc1ccccc1 | ? | ? | -29 | ? | ?
